# Results as given in PubChem BioAssay (NCATS).
# Values joined by “and” are separate entries in the source; they are usually repeats but may differ in a detail not shown here. Identical values can stand only once. Results filed as inconclusive are left out. Entries that show only a call come without a potency. More than one record can exist for a structure, and the calls need not agree. Values without a mark were called inactive. Active and inactive are the calls of the source. Calls follow the shape of the dose curve; as a rule, active = well fitted inhibition curve with a large enough effect; inconclusive = small, poorly fitted or top-dose-only effect; inactive = flat fitted curve, though single readings scatter.
# Tests used:
# N140 = assay: qHTS profiling for inhibitors of Plasmodium falciparum proliferation (AID 504749); also: potency is read from the fitted curve at half-maximal effect; settings: P. falciparum in erythrocytes, SYBR Green DNA, 72 h; series mostly up to 28.7 µM
# How it was run: (§1)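 Infected RBCs, 0.3% parasitemia/2.5% Hct final; cpd 72 h, 37 C, 5% CO2; lysis buffer with saponin/triton/SYBR Green I, o/n RT dark; FI 485/535; norm. to artemisinin (0.29 uM) and DMSO.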
# P93_24 = assay: as above; settings: P. falciparum in erythrocytes, SYBR Green DNA, 72 h; series mostly up to 28.7 µM
# How it was run: as §1
# P94_40 = assay: as above; settings: P. falciparum in erythrocytes, SYBR Green DNA, 72 h; series mostly up to 28.7 µM
# How it was run: as §1
# PAD = assay: as above; settings: P. falciparum in erythrocytes, SYBR Green DNA, 72 h; series mostly up to 28.7 µM
# How it was run: as §1
# PC15 = assay: as above; settings: P. falciparum in erythrocytes, SYBR Green DNA, 72 h; series mostly up to 28.7 µM
# How it was run: as §1
# PC26 = assay: as above; settings: P. falciparum in erythrocytes, SYBR Green DNA, 72 h; series mostly up to 28.7 µM
# How it was run: as §1
# PC49 = assay: as above; settings: P. falciparum in erythrocytes, SYBR Green DNA, 72 h; series mostly up to 28.7 µM
# How it was run: as §1
# SC27B = assay: as above; settings: P. falciparum in erythrocytes, SYBR Green DNA, 72 h; series mostly up to 28.7 µM
# How it was run: as §1
# TAB109 = assay: as above; settings: P. falciparum in erythrocytes, SYBR Green DNA, 72 h; series mostly up to 28.7 µM
# How it was run: as §1
# TAB113 = assay: as above; settings: P. falciparum in erythrocytes, SYBR Green DNA, 72 h; series mostly up to 28.7 µM
# How it was run: as §1
# TAB165 = assay: as above; settings: P. falciparum in erythrocytes, SYBR Green DNA, 72 h; series mostly up to 28.7 µM
# How it was run: as §1
# W2 = assay: as above; settings: P. falciparum in erythrocytes, SYBR Green DNA, 72 h; series mostly up to 28.7 µM
# How it was run: as §1
# CRL-7250 [1] = assay: Cytotoxic Profiling of Annotated Libraries Using Quantitative High-Throughput Screening (AID 1296008); settings: Five cell lines viability, CellTiter-Glo ATP luminescence, 48-72 h; max response: active compounds read low; also: potency is read from the fitted curve at half-maximal effect
# How it was run: (§2)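 Cytotoxicity was measured as CellTiter-Glo ATP luminescence, read after 10 min at room temperature. Compound treatment of the cells lasted 48 or 72 hr at 37 degrees Celsius in a qHTS format.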
# HEK293 = assay: as above; settings: Five cell lines viability, CellTiter-Glo ATP luminescence, 48-72 h; max response: active compounds read low
# How it was run: as §2
# HaCat [2] = assay: as above; settings: Five cell lines viability, CellTiter-Glo ATP luminescence, 48-72 h; max response: active compounds read low
# How it was run: as §2
# KB-3-1 = assay: as above; settings: Five cell lines viability, CellTiter-Glo ATP luminescence, 48-72 h; max response: active compounds read low
# How it was run: as §2
# NIH3T3 = assay: as above; settings: Five cell lines viability, CellTiter-Glo ATP luminescence, 48-72 h; max response: active compounds read low
# How it was run: as §2
# HACAT [3] = assay: qHTS assay to identify novel small-molecules to repurpose for Merkel cell carcinoma treatment (AID 1296009); settings: MCC and control cell lines, CellTiter-Glo viability, 72 h; at 44.8 µM (top of the series) unless noted
# How it was run: (§3)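 72 hr, 37 degree celsius; NPC 8-pt / MIPE 11-pt dose response; compound pinned in DMSO; CellTiter-Glo, 10 min RT, luminescence; normalized to no-cell and DMSO controls.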
# CRL-7250 [4] = assay: as above; settings: MCC and control cell lines, CellTiter-Glo viability, 72 h; series mostly up to 44.8 µM
# How it was run: as §3
# HEK293T = assay: as above; settings: MCC and control cell lines, CellTiter-Glo viability, 72 h; at 44.8 µM (top of the series)
# How it was run: as §3
# Also: nearly all actives have a fitted effect of over 60% in size.
compound,measurement,setting,value
CC(C)CC(N(C)C)C1(c2ccc(Cl)cc2)CCC1 (stereo not drawn),Potency,N140,inactive
same,Potency,P93_24,inactive
same,Potency,P94_40,inactive
same,Potency,PAD,inactive
same,Potency,PC15,inactive
same,Potency,PC26,inactive
same,Potency,PC49,inactive
same,Potency,SC27B,inactive
same,Potency,TAB109,inactive
same,Potency,TAB113,inactive
same,Potency,TAB165,inactive
same,Potency,W2,inactive
same,max response,CRL-7250 [1],1.51% and -18.8%
same,max response,HEK293,3.97% and -10.6%
same,max response,HaCat [2],-11.1%
same,outcome,HaCat [2],inactive
same,max response,KB-3-1,20.9% and 1.72%
same,max response,NIH3T3,-0.177%
same,outcome,NIH3T3,inactive
same,outcome,HACAT [3],inactive
COc1ccc(Cc2nccc3cc(OC)c(OC)cc23)cc1OC,Potency,CRL-7250 [1],5.31 µM (active)
same,max response,CRL-7250 [1],2.23%
same,Potency,HEK293,8.41 µM (active)
same,max response,HaCat [2],-4.38% and -16.7%
same,max response,KB-3-1,-20.5% and -0.283%
same,max response,NIH3T3,-6.53%
C=CCN1CC[C@]23c4c5ccc(O)c4O[C@H]2C(=O)CC[C@@]3(O)[C@H]1C5,max response,CRL-7250 [1],-3.06%
same,max response,HEK293,-4.65%
same,max response,HaCat [2],-19.7%
same,max response,KB-3-1,-7.11% and -7.3%
same,max response,NIH3T3,-3.86%
CN(C)[C@@H]1C(=O)C(C(N)=O)=C(O)[C@@]2(O)C(=O)C3=C(O)c4c(O)cccc4[C@@](C)(O)[C@H]3C[C@@H]12,max response,CRL-7250 [1],-3.81%
same,outcome,CRL-7250 [1],inactive
same,max response,HEK293,-12.7%
same,max response,HaCat [2],-13.2% and 4.81%
same,max response,KB-3-1,-1.95% and 4.68%
same,max response,NIH3T3,-3.21% and -4.63%
same,outcome,CRL-7250 [4],inactive
CC(C)NCC(O)c1ccccc1Cl (stereo not drawn),Potency,N140,7.08 µM (active)
same,Potency,P93_24,12.6 µM (active)
same,Potency,P94_40,3.98 µM (active)
same,Potency,PAD,7.94 µM (active)
same,Potency,PC15,11.2 µM (active)
same,Potency,SC27B,10 µM (active)
same,Potency,TAB109,4.47 µM (active)
same,Potency,TAB113,12.6 µM (active)
same,Potency,W2,3.38 µM (active)
same,outcome,CRL-7250 [1],inactive
same,outcome,HEK293,inactive
same,max response,HaCat [2],-6.64%
same,max response,KB-3-1,-12%
same,max response,NIH3T3,-1.73%
same,outcome,CRL-7250 [4],inactive
same,outcome,HEK293T,inactive
O=C(O)C(=O)c1cn(Cc2ccccc2)c2ccc(-c3ccc(OC(F)(F)F)cc3)cc12,max response,CRL-7250 [1],-5.5%
same,outcome,CRL-7250 [1],inactive
same,max response,HEK293,3.18%
same,outcome,HEK293,inactive
same,max response,HaCat [2],-0.483%
same,outcome,HaCat [2],inactive
same,outcome,KB-3-1,inactive
same,max response,NIH3T3,-16.9% and 4.93%
same,outcome,CRL-7250 [4],inactive
same,outcome,HACAT [3],inactive
same,outcome,HEK293T,inactive
CNC(=O)c1ccc(N2C(=S)N(c3ccc(C#N)c(C(F)(F)F)c3)C(=O)C23CCC3)cc1F,outcome,CRL-7250 [1],inactive
same,max response,HEK293,-7.61%
same,outcome,HEK293,inactive
same,outcome,HaCat [2],inactive
same,max response,KB-3-1,0.285% and 2.98%
same,max response,NIH3T3,3.77% and -4.83%
same,outcome,CRL-7250 [4],inactive
same,outcome,HACAT [3],inactive
same,outcome,HEK293T,inactive
CNCC(O)c1ccc(O)cc1 (stereo not drawn),max response,CRL-7250 [1],-6.88%
same,max response,HEK293,-14.1% and 1.65%
same,outcome,HaCat [2],inactive
same,max response,KB-3-1,12.6%
same,outcome,KB-3-1,inactive
same,max response,NIH3T3,-18%
same,outcome,NIH3T3,inactive
same,outcome,HACAT [3],inactive
O=C1CC[C@@]2(O)[C@H]3Cc4ccc(O)c5c4[C@@]2(CCN3CC2CC2)[C@H]1O5,max response,CRL-7250 [1],-7.93%
same,outcome,CRL-7250 [1],inactive
same,max response,HEK293,-3.14% and -3.82%
same,outcome,HaCat [2],inactive
same,max response,KB-3-1,6.29%
same,outcome,KB-3-1,inactive
same,max response,NIH3T3,-0.716%
same,outcome,NIH3T3,inactive
same,outcome,CRL-7250 [4],inactive
same,outcome,HACAT [3],inactive
COc1ccc(C(CN(C)C)C2(O)CCCCC2)cc1 (stereo not drawn),Potency,P93_24,inactive
same,Potency,P94_40,inactive
same,Potency,PAD,inactive
same,Potency,PC15,inactive
same,Potency,PC49,inactive
same,Potency,SC27B,inactive
same,Potency,TAB109,inactive
same,Potency,TAB113,inactive
same,Potency,TAB165,inactive
same,Potency,W2,1.9 µM (active)
same,max response,CRL-7250 [1],-3.43% and 1.19%
same,max response,HEK293,1.04%
same,outcome,HEK293,inactive
same,max response,HaCat [2],1.09% and -4.23%
same,max response,KB-3-1,2.29% and -2.64%
same,max response,NIH3T3,2.42%
same,outcome,NIH3T3,inactive
same,outcome,HEK293T,inactive
CN1CCN(C(=O)O[C@H]2c3nccnc3C(=O)N2c2ccc(Cl)cn2)CC1,Potency,N140,inactive
same,Potency,P93_24,inactive
same,Potency,P94_40,inactive
same,Potency,PAD,inactive
same,Potency,PC15,inactive
same,Potency,PC26,inactive
same,Potency,SC27B,inactive
same,Potency,TAB109,inactive
same,Potency,TAB113,inactive
same,Potency,TAB165,inactive
same,Potency,W2,inactive
same,outcome,CRL-7250 [1],inactive
same,max response,HEK293,3.04%
same,outcome,HEK293,inactive
same,max response,HaCat [2],-17.1%
same,outcome,HaCat [2],inactive
same,max response,KB-3-1,4.48%
same,max response,NIH3T3,-1.04% and -0.741%
same,outcome,CRL-7250 [4],inactive
same,outcome,HACAT [3],inactive
same,outcome,HEK293T,inactive
CN(C)CCN(C)CCc1ccc(Cl)c(Cl)c1,outcome,CRL-7250 [1],inactive
same,max response,HEK293,0.598%
same,max response,HaCat [2],-22.4%
same,max response,KB-3-1,0.794%
same,max response,NIH3T3,-6.27%
same,outcome,CRL-7250 [4],inactive
Cc1sc2c(c1C)C(c1ccc(Cl)cc1)=N[C@@H](CC(=O)OC(C)(C)C)c1nnc(C)n1-2,Potency,CRL-7250 [1],0.372 µM (active)
same,Potency,HEK293,0.526 µM (active)
C[C@@H]1O[C@@H](O[C@H]2C[C@@H](O)[C@]3(CO)[C@H]4[C@H](O)C[C@]5(C)[C@@H](C6=CC(=O)OC6)CC[C@]5(O)[C@@H]4CC[C@]3(O)C2)[C@H](O)[C@H](O)[C@H]1O,Potency,CRL-7250 [1],29.6 nM (active) and 84.1 nM (active) and 89.3 nM (active)
same,Potency,HEK293,46.9 nM (active) and 94.4 nM (active) and 70.9 nM (active)
same,Potency,HaCat [2],266 nM (active) and 142 nM (active)
same,Potency,KB-3-1,52.6 nM (active) and 46.1 nM (active) and 112 nM (active)
same,outcome,NIH3T3,inactive
COC1(CS(=O)c2ccccc2)CCN(CCc2c[nH]c3ccc(F)cc23)CC1 (stereo not drawn),max response,CRL-7250 [1],-22.3%
same,max response,HEK293,-11.2%
same,max response,HaCat [2],-21.9%
same,max response,KB-3-1,-9.1%
same,max response,NIH3T3,-8%
Cn1cc(C2=C(c3cn(C4CCN(Cc5ccccn5)CC4)c4ccccc34)C(=O)NC2=O)c2ccccc21,max response,CRL-7250 [1],-3.19% and -9.47%
same,max response,HEK293,-3.71% and -0.888%
same,max response,HaCat [2],-7.11%
same,max response,KB-3-1,7.73% and 20.1%
same,outcome,NIH3T3,inactive
CC(=O)[C@H]1CC[C@H]2[C@@H]3CC[C@H]4C[C@](C)(O)CC[C@]4(C)[C@H]3CC[C@]12C,Potency,N140,inactive
same,Potency,P93_24,inactive
same,Potency,P94_40,inactive
same,Potency,PAD,inactive
same,Potency,PC15,inactive
same,Potency,PC26,inactive
same,Potency,PC49,inactive
same,Potency,SC27B,inactive
same,Potency,TAB109,inactive
same,Potency,TAB113,inactive
same,Potency,TAB165,inactive
same,outcome,CRL-7250 [1],inactive
same,outcome,HEK293,inactive
same,outcome,HaCat [2],inactive
same,max response,KB-3-1,-8.61%
same,outcome,NIH3T3,inactive
same,outcome,CRL-7250 [4],inactive
same,outcome,HACAT [3],inactive
same,outcome,HEK293T,inactive
